Measurements as given in the supplement of paper PMC10849652.
Targets with a hit are over-represented here; the source holds about 7,900 in all. About 0.6% of all pairs of compound and target were hits.

Assays:
Experiment in all cases: log2 fold change, soluble protein after heating vs DMSO (PISA); higher = thermal stabilisation; K562 cells, 10 uM, 30 min; active = over 0.2 and 3.5 SD of the protein, either way, in both replicates (recomputed)
[1] = compound: C1=CC=C(C=C1)[C@H](COC2=CC3=C(C=C2)NC(=O)N3)NC(=O)C4=CC=CN(C4=O)CC5=CC(=C(C=C5)F)F
Summary of the method: (§1)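 Soluble protein was quantified by TMTpro 16plex LC-MS/MS after channel sums were equalised. It was obtained as the supernatant after 21,000xg for 90 min from pooled aliquots of K562 cells (2×10^6 cells/mL, 10 μM compound, 30 min) heated for 3 min across 48°C-58°C and extracted in PBS with 0.5% NP-40 at 4°C. Thermal stability values are relative to control samples and come from duplicates. They are given as log2 fold changes.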

[2] = compound: CC1=C(SC2=C1C(=N[C@H](C3=NN=C(N32)C)CC(=O)N)C4=CC=C(C=C4)Cl)C
Summary of the method: as §1

[3] = compound: CC1=C2C(=CC=C1)N=C(N(C2=O)C3=CC=CC=C3C)CN4C=NC5=C(N=CN=C54)N
Summary of the method: as §1

[4] = compound: Cc1sc2c(c1C)C(c1ccc(Cl)cc1)=N[C@@H](CC(=O)OC(C)(C)C)c1nnc(C)n1-2
Summary of the method: as §1

[5] = compound: c1ccc([C@@H]2C[C@H]2NC2CCNCC2)cc1
Summary of the method: as §1

Measured: log2 fold change

MED22 (UniProt Q15528)
inactive: [1] 0.013 | [2] 0.065 | [3] 0.013 | [4] 0.195 | [5] 0

IMMT isoform 4 (UniProt Q16891)
inactive: [1] 0.005 | [2] 0.021 | [3] 0.026 | [4] -0.025 | [5] -0.008

LAPTM4B (UniProt Q86VI4)
inactive: [1] -0.12

MAP4 isoform 5 (UniProt P27816)
inactive: [1] 0.077

MAPKAPK3 (UniProt Q16644)
inactive: [1] -0.122 | [2] 0.013 | [3] 0.027 | [4] -0.034 | [5] -0.109

LOX (UniProt P28300)
inactive: [1] -0.113

LMBR1 isoform 3 (UniProt Q8WVP7)
UniProt Q8WVP7, sequence (Q8WVP7 whole entry, looked up): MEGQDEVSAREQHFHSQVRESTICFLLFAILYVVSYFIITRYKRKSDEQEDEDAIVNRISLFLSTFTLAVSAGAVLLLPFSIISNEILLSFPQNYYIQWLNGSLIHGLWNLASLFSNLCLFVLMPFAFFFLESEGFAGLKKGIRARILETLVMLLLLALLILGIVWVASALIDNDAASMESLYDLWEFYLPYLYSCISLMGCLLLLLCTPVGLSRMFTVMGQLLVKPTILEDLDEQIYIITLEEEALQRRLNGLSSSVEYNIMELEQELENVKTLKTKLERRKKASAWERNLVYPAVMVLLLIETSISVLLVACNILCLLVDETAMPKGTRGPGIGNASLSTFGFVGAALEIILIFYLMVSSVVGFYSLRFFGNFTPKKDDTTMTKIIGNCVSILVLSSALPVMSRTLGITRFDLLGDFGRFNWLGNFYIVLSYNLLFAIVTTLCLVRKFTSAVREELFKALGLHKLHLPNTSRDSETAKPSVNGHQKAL
inactive: [1] -0.194 | [2] 0.147 | [3] -0.134 | [4] -0.349 | [5] 0.078

INPP1 (UniProt P49441)
inactive: [1] -0.017 | [2] -0.002 | [3] 0.125 | [4] -0.002 | [5] 0.01

ILF2 (UniProt Q12905)
inactive: [1] 0.047 | [2] -0.078 | [3] -0.141 | [4] 0.14 | [5] 0.034

IPP (UniProt Q9Y573)
inactive: [1] 0.065

KXD1 (UniProt Q9BQD3)
inactive: [1] -0.178 | [2] 0.079 | [3] 0.042 | [4] -0.079 | [5] 0.034

MAST4 (UniProt O15021)
inactive: [1] -0.081 | [2] 0.037 | [3] 0.061 | [4] -0.002 | [5] -0.041

MAPKAPK5 (UniProt Q8IW41)
inactive: [1] 0.042 | [2] 0.001 | [3] 0.015 | [4] -0.069 | [5] -0.009

MFSD8 (UniProt Q8NHS3)
inactive: [1] -0.134 | [2] -0.033 | [3] 0.074 | [4] -0.289 | [5] 0.119

MAD2L1 (UniProt Q13257)
UniProt Q13257, sequence (Q13257 whole entry, looked up): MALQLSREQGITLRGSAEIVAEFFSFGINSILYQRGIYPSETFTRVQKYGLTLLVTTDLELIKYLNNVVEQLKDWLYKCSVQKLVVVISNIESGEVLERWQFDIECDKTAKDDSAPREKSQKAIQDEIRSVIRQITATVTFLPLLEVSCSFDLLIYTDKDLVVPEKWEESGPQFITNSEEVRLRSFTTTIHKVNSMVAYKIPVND
inactive: [1] -0.045 | [2] 0.077 | [3] 0.067 | [4] -0.021 | [5] -0.019

L2HGDH (UniProt Q9H9P8)
inactive: [1] -0.031 | [2] 0.07 | [3] 0.078 | [4] 0.018 | [5] -0.029

MIEF1 (UniProt L0R8F8)
inactive: [1] 0.072 | [2] 0.026 | [3] 0.039 | [4] -0.092 | [5] 0.007

MAIP1 (UniProt Q8WWC4)
inactive: [1] 0.012 | [2] 0.075 | [3] 0.028 | [4] -0.026 | [5] 0.002

IPO9 (UniProt Q96P70)
inactive: [1] 0.018 | [2] 0.063 | [3] 0.014 | [4] -0.01 | [5] 0.079

MAP4 (UniProt E7EVA0)
inactive: [1] -0.009 | [2] -0.15 | [3] -0.095 | [4] 0.096 | [5] 0.005

LPIN1 isoform 7 (UniProt Q14693)
UniProt Q14693, sequence (Q14693 whole entry, looked up): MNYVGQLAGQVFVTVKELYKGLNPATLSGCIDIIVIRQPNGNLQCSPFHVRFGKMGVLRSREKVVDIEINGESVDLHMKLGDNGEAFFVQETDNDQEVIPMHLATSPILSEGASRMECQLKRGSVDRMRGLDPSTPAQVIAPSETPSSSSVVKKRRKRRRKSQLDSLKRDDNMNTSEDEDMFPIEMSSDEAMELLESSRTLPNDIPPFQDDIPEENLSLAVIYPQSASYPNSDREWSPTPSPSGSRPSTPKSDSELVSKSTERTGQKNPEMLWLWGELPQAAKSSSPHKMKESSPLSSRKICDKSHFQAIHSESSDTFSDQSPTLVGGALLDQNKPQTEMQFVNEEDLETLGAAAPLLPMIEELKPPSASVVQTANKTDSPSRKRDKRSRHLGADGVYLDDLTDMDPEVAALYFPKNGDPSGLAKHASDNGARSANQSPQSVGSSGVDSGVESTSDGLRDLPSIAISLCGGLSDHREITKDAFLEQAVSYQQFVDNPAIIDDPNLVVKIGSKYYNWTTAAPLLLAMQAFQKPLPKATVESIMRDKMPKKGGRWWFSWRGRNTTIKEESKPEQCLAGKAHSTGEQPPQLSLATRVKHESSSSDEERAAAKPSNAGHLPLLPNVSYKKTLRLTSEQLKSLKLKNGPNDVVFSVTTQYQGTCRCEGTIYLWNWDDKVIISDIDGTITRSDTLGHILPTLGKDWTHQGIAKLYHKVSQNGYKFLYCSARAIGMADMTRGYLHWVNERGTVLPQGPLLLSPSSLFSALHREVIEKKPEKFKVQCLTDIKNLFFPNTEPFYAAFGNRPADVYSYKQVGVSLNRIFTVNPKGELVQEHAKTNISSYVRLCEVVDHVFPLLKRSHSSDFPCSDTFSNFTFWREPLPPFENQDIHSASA
inactive: [1] -0.071 | [2] 0.086 | [3] 0.071 | [4] 0.02 | [5] 0.023

LPCAT3 (UniProt Q6P1A2)
inactive: [1] 0.019 | [2] 0.071 | [3] -0.011 | [4] -0.093 | [5] -0.052

KSR1 (UniProt Q8IVT5)
UniProt Q8IVT5, sequence (Q8IVT5 whole entry, looked up): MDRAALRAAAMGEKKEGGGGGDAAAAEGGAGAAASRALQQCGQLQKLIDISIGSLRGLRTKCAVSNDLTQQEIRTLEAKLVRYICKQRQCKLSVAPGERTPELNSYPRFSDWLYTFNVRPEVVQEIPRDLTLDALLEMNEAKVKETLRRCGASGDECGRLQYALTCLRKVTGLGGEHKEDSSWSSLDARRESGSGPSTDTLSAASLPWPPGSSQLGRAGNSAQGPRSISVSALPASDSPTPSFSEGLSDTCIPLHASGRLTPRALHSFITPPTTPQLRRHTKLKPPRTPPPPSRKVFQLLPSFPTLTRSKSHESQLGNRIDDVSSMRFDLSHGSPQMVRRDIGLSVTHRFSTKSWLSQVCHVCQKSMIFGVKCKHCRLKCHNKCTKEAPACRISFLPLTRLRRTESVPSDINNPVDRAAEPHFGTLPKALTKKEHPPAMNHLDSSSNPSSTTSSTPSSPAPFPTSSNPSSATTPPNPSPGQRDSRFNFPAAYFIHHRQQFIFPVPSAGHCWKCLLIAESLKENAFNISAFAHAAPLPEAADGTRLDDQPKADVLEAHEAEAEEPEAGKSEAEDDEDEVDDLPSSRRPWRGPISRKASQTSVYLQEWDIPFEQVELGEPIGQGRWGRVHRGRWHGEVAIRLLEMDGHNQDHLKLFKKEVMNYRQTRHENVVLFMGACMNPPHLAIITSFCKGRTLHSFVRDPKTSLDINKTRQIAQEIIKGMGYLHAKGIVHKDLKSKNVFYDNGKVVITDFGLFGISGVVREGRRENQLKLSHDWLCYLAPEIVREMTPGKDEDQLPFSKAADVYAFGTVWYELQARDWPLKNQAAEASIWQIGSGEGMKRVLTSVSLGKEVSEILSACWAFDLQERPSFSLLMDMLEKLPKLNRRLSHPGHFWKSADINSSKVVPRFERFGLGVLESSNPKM
inactive: [1] -0.044 | [2] 0.033 | [3] 0.137 | [4] 0.044 | [5] 0.018

MAP3K20 (UniProt Q9NYL2)
inactive: [1] 0.02 | [2] -0.037 | [3] 0.017 | [4] 0.005 | [5] 0.022

MFSD11 (UniProt O43934)
inactive: [1] 0.04 | [2] 0.11 | [3] 0.104 | [4] -0.03 | [5] -0.049

MAP2K2 (UniProt P36507)
inactive: [1] 0.034 | [2] 0.065 | [3] 0.073 | [4] -0.027 | [5] -0.067

LUC7L (UniProt Q9NQ29)
inactive: [1] 0.011 | [2] -0.015 | [3] -0.011 | [4] 0 | [5] 0.027

IPO7 (UniProt O95373)
inactive: [1] -0.082 | [2] 0.031 | [3] 0.069 | [4] -0.025 | [5] 0.003

IWS1 (UniProt Q96ST2)
inactive: [1] -0.01 | [2] 0.08 | [3] 0.037 | [4] 0.045 | [5] -0.035

ITIH4 (UniProt Q14624)
UniProt Q14624, sequence (Q14624 whole entry, looked up): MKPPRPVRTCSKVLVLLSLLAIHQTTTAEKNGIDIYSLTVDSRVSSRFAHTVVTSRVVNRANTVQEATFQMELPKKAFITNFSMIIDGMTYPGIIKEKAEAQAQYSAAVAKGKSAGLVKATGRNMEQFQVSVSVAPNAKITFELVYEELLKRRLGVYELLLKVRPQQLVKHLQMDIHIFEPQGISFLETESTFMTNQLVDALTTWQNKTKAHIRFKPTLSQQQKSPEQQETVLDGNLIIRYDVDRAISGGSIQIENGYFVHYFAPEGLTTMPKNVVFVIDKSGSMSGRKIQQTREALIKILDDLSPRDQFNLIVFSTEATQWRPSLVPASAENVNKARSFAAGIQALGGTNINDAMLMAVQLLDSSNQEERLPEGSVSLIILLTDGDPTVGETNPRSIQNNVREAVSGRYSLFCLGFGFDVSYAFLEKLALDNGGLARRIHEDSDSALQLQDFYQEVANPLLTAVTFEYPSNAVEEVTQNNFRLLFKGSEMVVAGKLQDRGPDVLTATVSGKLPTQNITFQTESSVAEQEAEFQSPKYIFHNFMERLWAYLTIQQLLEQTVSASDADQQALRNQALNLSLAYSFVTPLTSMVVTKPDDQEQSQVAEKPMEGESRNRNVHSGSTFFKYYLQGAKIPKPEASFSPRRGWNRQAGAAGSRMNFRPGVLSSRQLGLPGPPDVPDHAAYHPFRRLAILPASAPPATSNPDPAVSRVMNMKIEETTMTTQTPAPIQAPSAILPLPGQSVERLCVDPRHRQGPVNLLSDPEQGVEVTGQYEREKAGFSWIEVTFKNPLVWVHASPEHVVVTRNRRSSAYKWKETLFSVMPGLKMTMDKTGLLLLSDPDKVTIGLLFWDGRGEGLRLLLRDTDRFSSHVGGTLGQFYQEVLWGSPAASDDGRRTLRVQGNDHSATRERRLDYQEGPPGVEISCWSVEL
inactive: [1] -0.088 | [2] 0.015 | [3] 0.089 | [4] -0.133 | [5] -0.006

KRAS isoform 2 (UniProt P01116)
UniProt P01116, sequence (P01116 whole entry, looked up): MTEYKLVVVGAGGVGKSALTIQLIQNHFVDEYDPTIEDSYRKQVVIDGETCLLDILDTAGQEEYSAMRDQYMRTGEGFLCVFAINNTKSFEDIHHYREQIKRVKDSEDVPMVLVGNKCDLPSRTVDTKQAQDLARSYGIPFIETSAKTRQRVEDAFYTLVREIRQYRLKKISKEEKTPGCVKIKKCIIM
inactive: [1] -0.002 | [2] -0.065 | [3] 0.096 | [4] 0.005 | [5] 0.053

LUZP1 (UniProt Q86V48)
inactive: [1] -0.053 | [2] -0.141 | [3] -0.171 | [4] -0.217 | [5] -0.201

ME2 (UniProt P23368)
inactive: [1] 0.046 | [2] 0.073 | [3] 0.078 | [4] -0.086 | [5] 0.09

LSR (UniProt Q86X29)
inactive: [1] -0.016 | [2] 0.033 | [3] 0.006 | [4] -0.034 | [5] 0.015

LTO1 (UniProt Q8WV07)
UniProt Q8WV07, sequence (Q8WV07 whole entry, looked up): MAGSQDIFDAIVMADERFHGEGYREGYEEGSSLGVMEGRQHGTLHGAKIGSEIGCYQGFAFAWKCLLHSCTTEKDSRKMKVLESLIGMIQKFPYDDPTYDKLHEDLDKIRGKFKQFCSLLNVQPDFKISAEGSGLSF
inactive: [1] 0.054 | [2] -0.02 | [3] 0.142 | [4] -0.062 | [5] 0.03

IPO11 isoform 2 (UniProt Q9UI26)
inactive: [1] 0.048 | [2] 0.064 | [3] 0.01 | [4] 0.013 | [5] 0.001

MAP3K4 isoform 2 (UniProt Q9Y6R4)
inactive: [1] -0.047 | [2] 0.026 | [3] 0.057 | [4] -0.034 | [5] 0.018

LMNA (UniProt P02545)
inactive: [1] 0.043 | [2] -0.016 | [3] -0.044 | [4] -0.017 | [5] 0.052

IKZF1 (UniProt Q13422)
inactive: [1] -0.011 | [2] 0.05 | [3] 0.15 | [4] -0.009 | [5] 0.014

ITM2B (UniProt Q9Y287)
inactive: [1] 0.013 | [2] -0.068 | [3] 0.061 | [4] -0.028 | [5] -0.112

LBR (UniProt Q14739)
UniProt Q14739, sequence (Q14739 whole entry, looked up): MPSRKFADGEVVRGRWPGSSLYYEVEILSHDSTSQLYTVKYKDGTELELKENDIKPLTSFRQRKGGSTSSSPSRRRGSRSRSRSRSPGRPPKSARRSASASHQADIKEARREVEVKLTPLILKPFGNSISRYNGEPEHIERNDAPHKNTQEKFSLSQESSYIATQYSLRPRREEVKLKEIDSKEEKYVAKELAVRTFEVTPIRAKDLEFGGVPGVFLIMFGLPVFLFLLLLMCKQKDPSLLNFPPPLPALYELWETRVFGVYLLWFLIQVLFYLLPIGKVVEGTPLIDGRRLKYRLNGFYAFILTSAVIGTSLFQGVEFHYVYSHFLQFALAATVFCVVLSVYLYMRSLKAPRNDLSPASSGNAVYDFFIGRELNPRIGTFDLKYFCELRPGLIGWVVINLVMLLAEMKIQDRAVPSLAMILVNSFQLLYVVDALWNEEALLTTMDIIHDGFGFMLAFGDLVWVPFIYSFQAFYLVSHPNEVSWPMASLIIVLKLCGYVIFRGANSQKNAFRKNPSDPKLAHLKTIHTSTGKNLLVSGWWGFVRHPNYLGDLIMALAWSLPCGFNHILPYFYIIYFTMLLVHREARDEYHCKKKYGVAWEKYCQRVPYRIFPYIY
inactive: [1] -0.105 | [2] 0.051 | [3] 0.011 | [4] -0.054 | [5] -0.005

MED25 isoform 3 (UniProt Q71SY5)
inactive: [1] -0.12 | [2] 0.06 | [3] -0.14 | [4] -0.128 | [5] -0.257

MEAK7 (UniProt Q6P9B6)
inactive: [1] -0.009 | [2] 0.051 | [3] 0.042 | [4] -0.009 | [5] -0.048

LPIN3 isoform 2 (UniProt Q9BQK8)
inactive: [1] -0.047 | [2] 0.066 | [3] 0.075 | [4] -0.138 | [5] -0.044

MAPK8 isoform 3 (UniProt P45983)
inactive: [1] -0.007 | [2] 0.151 | [3] 0.072 | [4] 0.061 | [5] -0.055

KEAP1 (UniProt Q14145)
inactive: [1] 0.015 | [2] -0.001 | [3] 0.007 | [4] 0.021 | [5] 0.001

INTS7 (UniProt Q9NVH2)
inactive: [1] -0.005 | [2] 0.086 | [3] 0.001 | [4] -0.085 | [5] -0.054

KIFBP (UniProt Q96EK5)
UniProt Q96EK5, sequence (Q96EK5 whole entry, looked up): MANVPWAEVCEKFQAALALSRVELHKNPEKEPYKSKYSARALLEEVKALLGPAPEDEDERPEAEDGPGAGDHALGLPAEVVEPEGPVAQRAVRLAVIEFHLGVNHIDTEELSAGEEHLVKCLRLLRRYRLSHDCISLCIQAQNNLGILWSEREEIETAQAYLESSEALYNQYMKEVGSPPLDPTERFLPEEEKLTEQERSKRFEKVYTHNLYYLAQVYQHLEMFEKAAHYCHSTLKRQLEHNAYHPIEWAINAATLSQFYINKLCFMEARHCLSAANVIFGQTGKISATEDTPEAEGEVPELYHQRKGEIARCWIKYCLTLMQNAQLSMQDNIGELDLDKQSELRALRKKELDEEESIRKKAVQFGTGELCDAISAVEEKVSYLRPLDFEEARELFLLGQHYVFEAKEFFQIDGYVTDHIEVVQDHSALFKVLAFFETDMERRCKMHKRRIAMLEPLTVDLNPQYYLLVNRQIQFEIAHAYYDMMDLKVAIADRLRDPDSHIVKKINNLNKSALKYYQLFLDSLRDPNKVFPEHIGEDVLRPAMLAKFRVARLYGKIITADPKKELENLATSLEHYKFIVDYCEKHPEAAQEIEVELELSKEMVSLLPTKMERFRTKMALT
inactive: [1] -0.075 | [2] 0.025 | [3] 0.06 | [4] -0.058 | [5] 0.005

MED1 (UniProt Q15648)
inactive: [1] -0.033 | [2] -0.009 | [3] 0.03 | [4] 0.079 | [5] 0.058

JMJD6 isoform 3 (UniProt Q6NYC1)
inactive: [1] -0.004 | [2] 0.046 | [3] 0.055 | [4] 0.006 | [5] 0.097

MAPK12 (UniProt P53778)
inactive: [1] -0.022 | [2] 0.017 | [3] 0.026 | [4] 0.008 | [5] -0.002

MARK3 (UniProt P27448)
inactive: [1] -0.042 | [2] 0.039 | [3] 0.104 | [4] 0.121 | [5] 0.004

IL27RA (UniProt Q6UWB1)
inactive: [1] 0.021 | [2] 0.144 | [3] 0.002 | [4] 0.097 | [5] 0.096

KPNA6 (UniProt O60684)
inactive: [1] -0.017 | [2] -0.046 | [3] 0.093 | [4] 0.105 | [5] 0.07

METAP1D (UniProt Q6UB28)
inactive: [1] 0.106 | [2] -0.125 | [3] 0.083 | [4] 0.08 | [5] 0.127
